Reference: the supplement of paper PMC11732987, “Enantioselective OTUD7B fragment discovery through chemoproteomics screening and high-throughput optimisation” (Communications Chemistry, 2025)

How the values were obtained:
Test in all cases: log2 ratio of Biotin-Ahx-Ub-VS probe labelling (fragment/DMSO); higher = less target engagement (more negative = stronger competition), active = hit call of the paper (q ≤ 0.05, log2 ratio ≤ -1)
Conditions in all cases: compound concentration: 200 uM; treatment time: 3 h
USP34 = USP34 (UniProt Q70CQ2)
USP34, sequence (Q70CQ2 whole entry, the tested form may be a part): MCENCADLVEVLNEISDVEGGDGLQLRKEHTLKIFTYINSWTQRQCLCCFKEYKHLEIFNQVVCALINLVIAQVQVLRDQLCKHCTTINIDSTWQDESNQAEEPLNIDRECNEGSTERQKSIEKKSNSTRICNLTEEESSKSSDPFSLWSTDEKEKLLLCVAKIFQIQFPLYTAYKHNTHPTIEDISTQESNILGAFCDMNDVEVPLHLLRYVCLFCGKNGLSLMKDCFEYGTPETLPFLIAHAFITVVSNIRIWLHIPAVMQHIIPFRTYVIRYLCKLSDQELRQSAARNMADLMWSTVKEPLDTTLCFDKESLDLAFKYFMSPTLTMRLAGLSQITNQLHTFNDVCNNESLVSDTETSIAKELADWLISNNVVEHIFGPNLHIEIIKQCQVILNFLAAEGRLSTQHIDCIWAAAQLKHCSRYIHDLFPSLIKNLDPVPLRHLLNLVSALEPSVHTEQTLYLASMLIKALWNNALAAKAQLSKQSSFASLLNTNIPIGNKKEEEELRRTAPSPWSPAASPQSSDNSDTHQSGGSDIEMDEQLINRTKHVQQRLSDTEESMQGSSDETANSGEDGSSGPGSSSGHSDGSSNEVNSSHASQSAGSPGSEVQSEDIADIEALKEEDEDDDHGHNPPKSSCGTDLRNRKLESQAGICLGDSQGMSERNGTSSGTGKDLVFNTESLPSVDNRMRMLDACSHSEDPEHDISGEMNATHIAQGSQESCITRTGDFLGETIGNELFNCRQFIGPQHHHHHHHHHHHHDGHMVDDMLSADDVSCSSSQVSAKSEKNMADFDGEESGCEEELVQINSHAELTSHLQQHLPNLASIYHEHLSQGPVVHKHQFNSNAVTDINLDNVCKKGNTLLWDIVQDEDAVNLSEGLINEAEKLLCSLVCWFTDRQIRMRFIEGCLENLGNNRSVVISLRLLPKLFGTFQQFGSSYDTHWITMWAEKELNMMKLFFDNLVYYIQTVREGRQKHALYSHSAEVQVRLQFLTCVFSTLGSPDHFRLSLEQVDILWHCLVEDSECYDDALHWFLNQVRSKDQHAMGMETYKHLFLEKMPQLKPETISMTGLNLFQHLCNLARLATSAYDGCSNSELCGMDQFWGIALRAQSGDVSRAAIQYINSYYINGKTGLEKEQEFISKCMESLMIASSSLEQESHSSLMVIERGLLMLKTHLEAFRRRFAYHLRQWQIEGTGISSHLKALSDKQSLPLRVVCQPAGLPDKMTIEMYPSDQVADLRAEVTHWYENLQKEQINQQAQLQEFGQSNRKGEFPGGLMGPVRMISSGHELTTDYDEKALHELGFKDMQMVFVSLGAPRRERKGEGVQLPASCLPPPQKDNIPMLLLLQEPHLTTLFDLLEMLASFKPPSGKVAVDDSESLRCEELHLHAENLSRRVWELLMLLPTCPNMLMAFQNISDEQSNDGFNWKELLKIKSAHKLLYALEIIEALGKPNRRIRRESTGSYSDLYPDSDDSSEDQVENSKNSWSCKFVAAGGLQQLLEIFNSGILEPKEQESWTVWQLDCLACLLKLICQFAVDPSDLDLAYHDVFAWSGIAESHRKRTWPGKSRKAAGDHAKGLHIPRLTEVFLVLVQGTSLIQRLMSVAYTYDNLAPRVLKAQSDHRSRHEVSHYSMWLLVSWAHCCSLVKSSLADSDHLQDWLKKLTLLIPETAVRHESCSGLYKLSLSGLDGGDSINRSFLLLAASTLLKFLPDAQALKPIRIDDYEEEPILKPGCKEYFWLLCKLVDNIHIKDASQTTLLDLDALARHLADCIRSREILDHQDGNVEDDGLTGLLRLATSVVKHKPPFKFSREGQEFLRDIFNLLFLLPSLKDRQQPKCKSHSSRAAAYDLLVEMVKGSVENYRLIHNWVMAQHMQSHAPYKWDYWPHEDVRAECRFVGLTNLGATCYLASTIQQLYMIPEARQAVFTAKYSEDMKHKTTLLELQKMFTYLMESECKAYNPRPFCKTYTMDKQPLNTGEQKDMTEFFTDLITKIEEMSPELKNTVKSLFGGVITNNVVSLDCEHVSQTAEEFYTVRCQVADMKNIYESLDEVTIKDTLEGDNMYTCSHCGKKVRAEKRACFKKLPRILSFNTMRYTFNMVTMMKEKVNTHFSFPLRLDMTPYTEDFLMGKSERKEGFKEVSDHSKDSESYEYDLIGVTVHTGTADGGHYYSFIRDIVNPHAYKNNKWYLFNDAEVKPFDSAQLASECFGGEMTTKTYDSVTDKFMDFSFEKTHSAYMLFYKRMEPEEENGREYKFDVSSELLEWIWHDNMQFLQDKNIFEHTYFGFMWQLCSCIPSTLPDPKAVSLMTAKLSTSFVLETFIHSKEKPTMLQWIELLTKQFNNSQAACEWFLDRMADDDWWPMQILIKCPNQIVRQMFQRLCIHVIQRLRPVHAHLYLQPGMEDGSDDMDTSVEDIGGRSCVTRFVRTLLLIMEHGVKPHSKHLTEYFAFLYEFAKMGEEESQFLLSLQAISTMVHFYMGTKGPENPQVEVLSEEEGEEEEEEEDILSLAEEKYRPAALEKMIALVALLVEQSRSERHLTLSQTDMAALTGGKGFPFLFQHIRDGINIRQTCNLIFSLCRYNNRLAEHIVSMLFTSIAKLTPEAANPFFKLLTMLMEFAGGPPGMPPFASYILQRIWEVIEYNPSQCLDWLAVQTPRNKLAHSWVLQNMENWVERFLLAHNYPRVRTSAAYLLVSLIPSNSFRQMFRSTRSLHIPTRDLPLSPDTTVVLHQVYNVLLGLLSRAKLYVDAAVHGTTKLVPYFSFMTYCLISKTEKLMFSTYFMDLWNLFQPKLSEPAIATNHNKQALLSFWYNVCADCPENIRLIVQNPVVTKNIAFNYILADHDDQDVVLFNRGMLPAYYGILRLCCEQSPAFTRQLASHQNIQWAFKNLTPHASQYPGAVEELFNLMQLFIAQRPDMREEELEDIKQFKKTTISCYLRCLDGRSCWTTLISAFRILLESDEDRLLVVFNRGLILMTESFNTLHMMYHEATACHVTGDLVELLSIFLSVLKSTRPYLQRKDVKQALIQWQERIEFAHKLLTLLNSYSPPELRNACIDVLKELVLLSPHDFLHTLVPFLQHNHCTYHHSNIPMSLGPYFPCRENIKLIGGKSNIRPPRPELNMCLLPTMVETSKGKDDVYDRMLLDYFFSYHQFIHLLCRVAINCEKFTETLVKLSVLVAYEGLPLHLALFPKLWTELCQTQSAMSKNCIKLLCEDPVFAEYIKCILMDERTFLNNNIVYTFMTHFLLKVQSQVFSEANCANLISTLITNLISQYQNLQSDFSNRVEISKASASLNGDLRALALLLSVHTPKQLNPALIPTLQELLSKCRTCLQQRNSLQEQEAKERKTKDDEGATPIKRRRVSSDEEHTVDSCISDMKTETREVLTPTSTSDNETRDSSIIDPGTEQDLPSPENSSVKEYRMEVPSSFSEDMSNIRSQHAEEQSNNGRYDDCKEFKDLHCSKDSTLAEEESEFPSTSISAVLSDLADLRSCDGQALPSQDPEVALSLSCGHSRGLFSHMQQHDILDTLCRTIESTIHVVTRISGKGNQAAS
How it was run: (§1)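 Labelled DUBs from HEK293T lysate were NeutrAvidin-enriched, digested with LysC and trypsin, and run by diaPASEF LC-MS/MS. Before that, each 495 µg sample in Tris/CHAPS/IGEPAL buffer with protease inhibitors was treated in triplicate with fragment at 200 µM or vehicle for 3 h, then with Biotin-Ahx-Ub-VS at 0.5 µM final for 1 h. Values are average log2 ratios of fragment over vehicle by unpaired t-test, based on global-median-normalised Spectronaut label-free quantities from proteins with ≥2 unique peptides.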

USP36 = target: T1, USP36 (UniProt Q9P275)
T1 sequence (whole entry): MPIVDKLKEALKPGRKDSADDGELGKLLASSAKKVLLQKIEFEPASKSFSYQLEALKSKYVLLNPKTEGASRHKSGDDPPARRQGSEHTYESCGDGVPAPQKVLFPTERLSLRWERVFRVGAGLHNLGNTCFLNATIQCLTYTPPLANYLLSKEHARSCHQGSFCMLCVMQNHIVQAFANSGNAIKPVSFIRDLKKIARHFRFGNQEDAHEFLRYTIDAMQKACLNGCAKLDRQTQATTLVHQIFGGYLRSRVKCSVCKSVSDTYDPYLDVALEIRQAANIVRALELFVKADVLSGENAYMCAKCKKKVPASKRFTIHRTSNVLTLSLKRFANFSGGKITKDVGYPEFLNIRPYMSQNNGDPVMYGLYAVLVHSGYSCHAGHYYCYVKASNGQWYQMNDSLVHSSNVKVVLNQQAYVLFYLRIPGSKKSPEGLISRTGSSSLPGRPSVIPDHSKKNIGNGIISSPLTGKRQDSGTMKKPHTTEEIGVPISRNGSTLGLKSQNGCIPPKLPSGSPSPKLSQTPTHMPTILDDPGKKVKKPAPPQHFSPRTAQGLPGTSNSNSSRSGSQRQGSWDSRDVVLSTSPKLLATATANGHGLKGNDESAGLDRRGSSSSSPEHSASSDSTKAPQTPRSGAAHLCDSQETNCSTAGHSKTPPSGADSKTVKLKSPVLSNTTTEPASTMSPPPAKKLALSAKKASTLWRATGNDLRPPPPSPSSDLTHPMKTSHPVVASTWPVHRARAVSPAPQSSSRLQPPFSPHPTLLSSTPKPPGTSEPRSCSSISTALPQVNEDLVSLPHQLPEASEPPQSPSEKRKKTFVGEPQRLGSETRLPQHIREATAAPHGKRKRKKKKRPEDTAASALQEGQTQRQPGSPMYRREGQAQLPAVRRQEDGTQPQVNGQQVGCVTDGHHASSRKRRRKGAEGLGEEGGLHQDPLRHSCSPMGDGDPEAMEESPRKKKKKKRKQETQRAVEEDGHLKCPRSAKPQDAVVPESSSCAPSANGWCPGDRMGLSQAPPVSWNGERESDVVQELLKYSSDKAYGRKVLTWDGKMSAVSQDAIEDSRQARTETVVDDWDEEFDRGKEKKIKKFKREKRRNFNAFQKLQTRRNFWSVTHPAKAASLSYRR
How it was run: as §1

USP38 = target: T2, USP38 (UniProt Q8NB14)
T2 sequence (whole entry): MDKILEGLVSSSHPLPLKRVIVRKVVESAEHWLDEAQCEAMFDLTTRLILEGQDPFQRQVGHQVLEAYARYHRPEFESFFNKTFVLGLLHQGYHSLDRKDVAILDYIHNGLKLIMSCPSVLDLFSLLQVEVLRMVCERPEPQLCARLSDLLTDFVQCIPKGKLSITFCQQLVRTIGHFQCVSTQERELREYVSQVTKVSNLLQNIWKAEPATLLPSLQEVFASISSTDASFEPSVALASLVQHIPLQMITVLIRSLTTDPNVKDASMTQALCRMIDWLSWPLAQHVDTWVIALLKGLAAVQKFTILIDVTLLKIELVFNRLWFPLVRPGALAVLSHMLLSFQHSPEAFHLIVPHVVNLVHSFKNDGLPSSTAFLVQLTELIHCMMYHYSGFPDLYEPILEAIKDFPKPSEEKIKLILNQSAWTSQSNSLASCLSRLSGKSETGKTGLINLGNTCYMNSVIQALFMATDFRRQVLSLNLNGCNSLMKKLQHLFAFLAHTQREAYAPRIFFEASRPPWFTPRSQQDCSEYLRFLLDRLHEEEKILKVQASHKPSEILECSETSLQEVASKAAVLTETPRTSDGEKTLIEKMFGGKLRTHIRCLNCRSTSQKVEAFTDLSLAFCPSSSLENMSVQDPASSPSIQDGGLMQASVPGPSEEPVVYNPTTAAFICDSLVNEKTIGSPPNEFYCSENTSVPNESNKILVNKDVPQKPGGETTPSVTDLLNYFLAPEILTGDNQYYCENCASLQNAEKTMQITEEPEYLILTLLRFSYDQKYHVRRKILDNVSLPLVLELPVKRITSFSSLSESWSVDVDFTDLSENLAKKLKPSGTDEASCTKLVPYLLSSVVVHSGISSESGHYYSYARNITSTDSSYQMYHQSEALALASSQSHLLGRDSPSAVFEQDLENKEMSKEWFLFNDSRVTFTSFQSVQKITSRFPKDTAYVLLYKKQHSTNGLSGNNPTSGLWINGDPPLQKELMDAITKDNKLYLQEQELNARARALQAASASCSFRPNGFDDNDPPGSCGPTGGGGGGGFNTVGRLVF
How it was run: as §1

USP39 = target: T3, USP39 (UniProt Q53GS9)
T3 sequence (whole entry): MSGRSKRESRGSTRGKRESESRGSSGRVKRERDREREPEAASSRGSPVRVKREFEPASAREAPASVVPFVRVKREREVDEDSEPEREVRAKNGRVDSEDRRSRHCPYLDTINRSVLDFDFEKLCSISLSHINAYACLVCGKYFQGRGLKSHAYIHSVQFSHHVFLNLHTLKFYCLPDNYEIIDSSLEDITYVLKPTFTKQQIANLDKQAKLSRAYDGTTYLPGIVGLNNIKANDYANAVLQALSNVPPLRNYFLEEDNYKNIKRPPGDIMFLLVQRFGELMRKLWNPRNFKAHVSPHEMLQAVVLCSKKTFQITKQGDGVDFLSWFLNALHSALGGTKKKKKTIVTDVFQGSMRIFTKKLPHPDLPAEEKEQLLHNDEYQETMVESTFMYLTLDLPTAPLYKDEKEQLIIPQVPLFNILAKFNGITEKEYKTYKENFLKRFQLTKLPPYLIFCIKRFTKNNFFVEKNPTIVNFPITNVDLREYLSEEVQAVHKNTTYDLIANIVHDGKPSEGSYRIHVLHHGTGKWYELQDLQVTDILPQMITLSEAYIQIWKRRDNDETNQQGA
How it was run: as §1

USP4 = target: T4, USP4 (UniProt Q13107)
T4 sequence (whole entry): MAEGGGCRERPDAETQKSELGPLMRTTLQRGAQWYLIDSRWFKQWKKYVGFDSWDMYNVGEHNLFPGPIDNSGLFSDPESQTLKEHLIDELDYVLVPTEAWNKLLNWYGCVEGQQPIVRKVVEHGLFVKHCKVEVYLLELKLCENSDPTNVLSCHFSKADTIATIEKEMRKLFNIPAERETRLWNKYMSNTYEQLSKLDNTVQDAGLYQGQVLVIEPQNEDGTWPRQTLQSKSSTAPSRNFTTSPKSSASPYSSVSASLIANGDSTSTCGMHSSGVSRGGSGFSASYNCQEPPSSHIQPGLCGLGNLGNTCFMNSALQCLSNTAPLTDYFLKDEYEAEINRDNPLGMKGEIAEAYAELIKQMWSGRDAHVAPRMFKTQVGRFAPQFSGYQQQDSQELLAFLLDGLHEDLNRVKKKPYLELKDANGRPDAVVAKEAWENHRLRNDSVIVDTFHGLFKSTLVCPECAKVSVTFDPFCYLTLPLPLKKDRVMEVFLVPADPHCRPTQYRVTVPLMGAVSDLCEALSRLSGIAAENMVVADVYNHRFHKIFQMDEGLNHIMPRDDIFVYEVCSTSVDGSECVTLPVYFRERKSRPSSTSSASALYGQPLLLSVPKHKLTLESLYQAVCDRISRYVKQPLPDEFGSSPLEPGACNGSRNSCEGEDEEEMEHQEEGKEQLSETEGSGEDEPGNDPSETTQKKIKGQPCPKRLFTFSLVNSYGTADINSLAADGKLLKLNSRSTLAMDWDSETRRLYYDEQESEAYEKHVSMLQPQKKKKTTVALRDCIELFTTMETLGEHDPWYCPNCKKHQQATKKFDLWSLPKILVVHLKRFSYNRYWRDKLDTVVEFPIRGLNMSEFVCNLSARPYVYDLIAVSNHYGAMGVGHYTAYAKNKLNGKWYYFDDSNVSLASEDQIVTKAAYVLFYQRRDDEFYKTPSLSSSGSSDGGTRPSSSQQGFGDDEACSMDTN
How it was run: as §1

Measured: log2 ratio of Biotin-Ahx-Ub-VS probe labelling

Cc1c(C#N)c(NC(=O)CCl)n(Cc2ccco2)c1C
inactive: USP34 -0.304 | USP36 -0.0578 | USP38 -0.297 | USP39 -0.162 | USP4 -0.372
